Screening data deposited in PubChem by The Scripps Research Institute Molecular Screening Center.
Shown are actives, neighbours in structure and some others; about 3.5% of the full set was active somewhere.
FBW7 activator: activators of human E3 ligase FBW7; Q969H0; AlphaScreen FBW7–phospho-cyclin E peptide binding, activator screen; normalized activity (activation), % at 26.1 µM; actives 0.13% (n = 650,000); in the data active means normalized activity above about 1.9%;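 further: purified mutant Fbw7 with reduced substrate affinity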
TEAD-YAP block: TEAD-YAP interaction inhibition; HEK-TIYL cells, TEAD-Gal4/YAP UAS-luciferase luminescence; inhibition, % at 9.12 µM; actives 1.4% (n = 640,000); in the data active means inhibition above about 32%;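 further: 0% = median of test compound wells and 100% = reference inhibitor wells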
GPR151 activ: activates the human receptor GPR151; Q8TDV0; PathHunter beta-arrestin GPR151 cells, luminescence; activation, % at 11.2 µM; actives 1% (n = 650,000); in the data active means activation above about 4.9%;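 further: 0% = median of compound wells and 100% = cells with positive control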
Target sequence (Q8TDV0 whole entry, looked up): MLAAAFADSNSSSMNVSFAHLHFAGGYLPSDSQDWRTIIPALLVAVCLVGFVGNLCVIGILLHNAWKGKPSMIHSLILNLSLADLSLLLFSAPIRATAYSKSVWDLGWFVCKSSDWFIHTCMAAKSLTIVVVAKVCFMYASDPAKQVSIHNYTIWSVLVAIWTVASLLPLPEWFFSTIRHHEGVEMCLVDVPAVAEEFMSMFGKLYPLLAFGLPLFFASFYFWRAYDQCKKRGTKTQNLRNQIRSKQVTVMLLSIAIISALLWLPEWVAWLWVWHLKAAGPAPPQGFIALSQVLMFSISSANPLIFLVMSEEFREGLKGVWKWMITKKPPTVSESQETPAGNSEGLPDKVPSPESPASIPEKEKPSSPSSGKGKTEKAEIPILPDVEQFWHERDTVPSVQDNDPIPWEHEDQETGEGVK
MITF inh: human MITF inhibition, primary screen | inhibition, % at 2.6 µM | AID 1259374 | AlphaScreen MITF homodimerization, bead proximity signal | actives 0.91% (n = 650,000) | O75030; in the data active means inhibition above about 50%;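 further: 0% = vehicle wells with protein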
An asterisk follows results filed as active.

SMILES | FBW7 activator | TEAD-YAP block | GPR151 activ | MITF inh
CCN(CCN(C)C)c1ncnc2c1cnn2-c1ccc(Cl)cc1 | -0.2 | 50.0* | -1.4 | 5.0
COc1ccc(OC)c(CN2CCN(CC3CC4C=CC3C4)CC2)c1 (stereo unspecified) | -0.1 | -6.0 | 0.2 | 34.6
COc1ccc(C2C(C(=O)Nc3ccccc3OC)=C(C)Nc3nc(-c4ccncc4)nn32)cc1 (stereo unspecified) | -0.1 | -1.8 | 2.3 | -5.6
CC(C)C(=O)N1CCN(c2ccc(NC(=O)c3ncn[nH]3)cc2)CC1 | -0.6 | -1.9 | -4.4 | 3.5
COc1ccc(-n2cc(-c3ccccc3)[n+]3c2SCC3)cc1 | 0.2 | 58.9* | -0.1 | -0.5
CCOc1cc(/C=C2\C(=O)N(c3cccc(C(=O)O)c3)N=C2C)cc(Cl)c1OC | -1.2 | -1.8 | -0.9 | 60.8*
CCOC(=O)C1=C(C)NC2=C(C(=O)C(C(=O)OCC)C(c3ccccc3OC)C2)C1c1cc(OC)ccc1OC (stereo unspecified) | 0.1 | 10.1 | -2.4 | 3.9
Cc1cc(=O)oc2cc(NC(=O)Cn3ncc4c3-c3ccccc3OC4)ccc12 | 0.0 | 48.7* | -0.2 | -1.3
CCCCC(=O)NC(c1ccccc1Cl)c1ccc2cccnc2c1O (stereo unspecified) | -1.5 | 87.0* | -1.5 | 30.6
CCCCN(CC)S(=O)(=O)c1ccc(C(=O)Nc2sc3c(c2C(=O)OC)CC(C)(C)NC3(C)C)cc1 | 0.0 | -5.6 | 0.2 | 8.0
OCCNc1c2ccccc2nc2ccccc12 | 0.4 | 71.0* | -0.3 | 2.7
O=C(c1ccco1)N1CCc2ccc(NS(=O)(=O)Cc3ccc(F)cc3)cc2C1 | 0.0 | -2.1 | -0.9 | 5.9
CC(C)n1cnc2c(NCc3cccc(C(F)(F)F)c3)nc(NCc3cccnc3)nc21 | 0.0 | 40.2* | 0.1 | 13.1
O=C(COc1ccc(CO)cc1Cl)Nc1ccccc1 | 0.7 | 49.4* | -2.7 | 9.8
Cc1ccc(CNC(=O)CCCCCn2c(SCc3cc(C)ccc3C)nc3ccsc3c2=O)cc1 | -0.1 | -1.6 | 1.0 | -6.0
O=C(Nc1nncs1)c1cccc(Br)c1 | 0.0 | -14.7 | 2.5 | 0.3
O=C(Nc1ccc(Nc2cc(-n3ccnc3)ncn2)cc1)c1ccccc1Cl | -0.1 | 40.6* | 1.0 | -2.9
COc1ccc(CNC(=O)N2CCC(c3nnc(C(C)C)o3)CC2)cc1OC | 2.5* | 0.0 | -0.2 | -3.5
O=C(NCc1ccncc1)c1ccc(OC2CCN(Cc3cc4ccccc4o3)CC2)cc1 | -0.1 | 44.9* | 2.9 | 2.6
Cc1ccc(S(=O)(=O)N(CC(O)CN(CC(C)C)CC(C)C)c2ccccc2)cc1 (stereo unspecified) | -0.1 | -8.5 | 1.8 | 2.3
Cc1ccc(C)c(OCc2nc(-c3ccncc3)no2)c1 | -0.1 | -30.5 | 0.5 | -4.6
Cc1ccccc1NC(=O)CSC1=C(C#N)C(c2ccco2)C2=C(CCCC2=O)N1 (stereo unspecified) | 0.1 | 45.0* | 0.3 | 12.5
Nc1nonc1C(=O)N/N=C\c1ccc(O)c(O)c1 | -0.2 | 2.1 | -4.8 | -5.1
CCn1c(=O)n(CC(=O)Nc2ccccc2OC)c(=O)c2ccccc21 | 0.0 | 14.2 | -1.0 | 8.8
COCCOC(=O)C1=C(C)NC2=C(C(=O)CC(c3ccccc3)C2)C1c1ccc(OCc2ccccc2)cc1 (stereo unspecified) | 3.4* | -9.8 | -0.4 | 8.6
SMILES | FBW7 activator | TEAD-YAP block | GPR151 activ | MITF inh
Nn1c(Cc2ccccc2F)nnc1SCc1cc(=O)oc2cc(O)c(O)cc12 | -0.7 | 6.2 | -0.7 | 95.2*
Cc1cccc(NC(=O)CSc2nsc(SCC(=O)Nc3cccc(C)c3)n2)c1 | 0.1 | -2.0 | -0.8 | -6.2
Cc1ccc(C(NC(=O)C2CCCCC2)c2ccc3cccnc3c2O)cc1 (stereo unspecified) | -0.5 | 33.9* | 1.6 | 30.5
N#C/C(=C/c1ccc(O)cc1)c1ccc(C#N)cc1 | -0.2 | 44.8* | -2.6 | -7.3
O=C(NCCN1CCNCC1)c1cc(C2COc3ccccc3O2)nc2ccc(-c3cn[nH]c3)cc12 (stereo unspecified) | -0.2 | -0.4 | 0.4 | -2.4
Oc1ccc(/C=N/N2CCN(C3c4ccccc4-c4ccccc43)CC2)c(O)c1 | -0.3 | 2.6 | -0.5 | 5.7
Oc1ccc(-c2cnn3c(N4CCOCC4)ccnc23)cc1 | -0.2 | 98.3* | -1.4 | -0.4
CC(=O)c1cccc(-c2nc(Nc3ccccc3)c3[nH]cnc3n2)c1 | 0.0 | 1.2 | 4.3 | -3.7
CCc1c(C)sc2ncn3c(=O)n(CCN4CCCC4)nc3c12 | 20.5* | 1.1 | 0.4 | 17.6
COC1=CC(=O)C=C(OC)C1=O | -0.1 | 55.4* | 0.6 | 4.6
Oc1c(C(Nc2ccccn2)c2cccc(F)c2)ccc2cccnc12 (stereo unspecified) | -0.3 | 21.0 | 0.5 | 0.2
CC(C)c1ccc(NC(=O)CSc2nc3[nH]ncc3c(=O)n2-c2ccccc2)cc1 | -0.1 | 38.7* | 4.4 | 2.8
O=C(NCCCn1ccnc1)c1csc2ccccc12 | -0.4 | -33.4 | 1.1 | -2.1
CCCOC(=O)c1c(N)sc2c1CCC(C)C2 (stereo unspecified) | 0.0 | -8.6 | 0.7 | 0.6
COc1ccc(NC(=O)C(=O)N/N=C/c2ccc(O)c(OC)c2)cc1 | 24.7* | 13.7 | -0.4 | -64.5
CC1CCCCN1C(=O)CSc1nnc(-c2ccc(O)cc2)o1 (stereo unspecified) | 0.1 | 48.8* | -0.8 | -6.5
Cc1ccnc(NC(c2ccc3cccnc3c2O)c2sccc2C)c1 (stereo unspecified) | -1.1 | 29.5 | 0.4 | 21.6
O=C(c1ccc(Nc2nccc(-c3cncc(N4CCOCC4)c3)n2)cc1)N1CCOCC1 | -0.1 | 51.5* | 1.1 | 0.5
Cc1cnc(Nc2nc3ccccc3n2C)nc1NCc1ccccc1 | 0.7 | 42.3* | -0.2 | 10.2
COCCNc1nccn2c(-c3cccc(NC(C)=O)c3)cnc12 | 0.3 | 7.9 | 1.3 | -0.7
Cn1cc(CN2CCN(Cc3nccn3C)CC2)c(-c2ccc3c(c2)OCCO3)n1 | 0.0 | 0.0 | 4.3 | 2.3
CCC(=O)NC(c1ccc(OC)c(OC)c1)c1ccc2cccnc2c1O (stereo unspecified) | -1.5 | 86.7* | -0.9 | 59.0*
Cc1cccc(C)c1NC(=O)C(c1cccc([N+](=O)[O-])c1)N(C)C(=O)c1ccccn1 (stereo unspecified) | 0.4 | 11.4 | -0.5 | 10.4
Cc1ccc(-c2nnc(SCC(=O)N3CCCCC3C)o2)cc1C (stereo unspecified) | 1.3 | -7.5 | 0.1 | 13.8
O=C(CSc1nncn1-c1ccccc1)Nc1nc2c(F)c(F)c(F)cc2s1 | 3.9* | -7.5 | -1.3 | 10.5
O=C(Cc1c(F)cccc1Cl)N1CCC(c2ccncc2)CC1 | -0.1 | 41.9* | -0.3 | 14.7
CN(C)c1oc(-c2ccc(COc3ccccc3)o2)nc1C#N | -0.4 | -15.8 | 0.3 | -11.6
O=C1NC2=C(C(=O)OC2)C(c2ccc(F)c(F)c2)N1 (stereo unspecified) | -0.1 | 8.6 | 2.3 | -1.5
Cc1c(C(=O)Nc2ccc(Cl)cc2)cccc1[N+](=O)[O-] | -0.1 | -35.8 | -0.9 | 5.8
CN1CCN(c2cc(-c3ccncc3)nc(-c3ccncc3)n2)CC1 | -0.2 | 38.3* | -1.5 | 11.0
